Source: PubChem BioAssay (several laboratories)
Shown are actives, neighbours in structure and some others; about 5% of the full set was active somewhere.
ALR inh – inhibitors of human ALR sulfhydryl oxidase, primary screen, biochemical, H2O2 detection, HRP-luminol luminescence, single point; AID 485317, 2010; purified ALR, DTT oxidation; actives 3.8% (n = 290,000); FAD-linked sulfhydryl oxidase ALR (Homo sapiens), P55789; inhibition, % (test concentration not listed);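 active = mean replicate inhibition above about 79%, with every replicate also reaching it, limit read from the data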
Target sequence (P55789 whole entry, looked up): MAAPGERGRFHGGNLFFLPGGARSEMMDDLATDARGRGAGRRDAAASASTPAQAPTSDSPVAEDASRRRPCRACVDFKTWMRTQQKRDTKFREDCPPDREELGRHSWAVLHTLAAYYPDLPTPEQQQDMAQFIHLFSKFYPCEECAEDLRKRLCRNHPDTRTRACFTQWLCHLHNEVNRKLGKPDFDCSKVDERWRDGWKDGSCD
AI-2 QS modul – Vibrio harveyi AI-2 quorum sensing modulators, primary screen, JMH597 strain, luminescence/OD600 ratio; actives 0.4% (n = 300,000); Vibrio harveyi JMH597 AI-2 luminescence/OD600 ratio, 9 h; active compounds read low; strain lacks LuxN and CqsS sensors; 0 = neutral-control median; activity change, % at 7.5 µM; AID 2094, 2009; in the data active = activity change below about -75%, passing the limit was not always enough;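 also: luminescence divided by OD600 gain over 9 h not by final OD600 alone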
CHT allo act – CHT positive allosteric modulators, primary screen, cell-based, membrane potential dye, choline EC20. B-score at 10 µM. CHT-expressing cells; active compounds read high; LV-AA mutant CHT in HEK293 cells. AID 488977, 2010. actives 0.49% (n = 310,000);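 active = initial fluorescence not abnormally high and integrated response B-score, plate-corrected, over 3 SD above library mean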
PREPL inh – PREPL enzyme inhibitors, primary screen, biochemical, fluorescence polarization; recombinant PREPL, fluorescence polarization activity-based probe; inhibition, % at 5.96 µM; actives 0.68% (n = 320,000); in the data active = inhibition above about 43%;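 also: 0% = enzyme with DMSO and 100% = wells lacking enzyme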
CHT inh – inhibitors of human choline transporter CHT | High affinity choline transporter 1 (Homo sapiens), Q9GZV3 | CHT-expressing cells, membrane potential dye, choline response; active compounds read low | B-score at 10 µM | actives 0.86% (n = 310,000) | AID 488975, 2010;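 active = B-score over 3 SD under the library average, and starting fluorescence ratio not unusually high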;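 also: choline stimulus applied at its EC90 after an EC20 pre-addition; B-score computed on integrated fluorescence ratio after choline addition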
Starred values were filed as active, the others as inactive; i = inactive; . = no result shown.

SMILES | ALR inh | AI-2 QS modul | CHT allo act | PREPL inh | CHT inh
O=C(NN=Cc1ccc(F)cc1)c1ccccc1NS(=O)(=O)c1cccs1 | . | . | . | 12 | .
CN1CCN(CCn2c(=S)[nH]c3ccccc3c2=O)CC1 | 15 | 15 | i | 3 | i
COc1cc(/C=N/NC(=O)c2ccc(Cn3cc([N+](=O)[O-])cn3)o2)cc(Br)c1O | 96* | 10 | i | 5 | i
CCNS(=O)(=O)c1ccc(OC)c(C(=O)NC2CCCCC2)c1 | 1 | -2 | i | -6 | i
C=CCNC(=O)C1CC2Cn3c(nc4cc5ccccc5cc43)C2N1C (stereo not given) | . | 19 | i | 5 | i
CCOC(=O)c1c(CSc2ccccc2)n(C)c2cc(Br)c(O)c(CN(C)C)c12 | 84* | 8 | i | 15 | i
O=C(NCc1ccncc1)C(=O)NCC(c1ccco1)N1CCN(c2ccc(F)cc2)CC1 (stereo not given) | 94* | -7 | i | 0 | i
CCC1C(C#N)=C(SCC(N)=O)NC2=C1C(=O)CC(C)(C)C2 (stereo not given) | 97* | 8 | i | 4 | i
O=C(c1cccs1)N1CCN(S(=O)(=O)c2ccc(F)cc2)CC1 | -1 | 9 | i | 16 | i
O=C(C1CC1)N1CCc2[nH]c3ccccc3c2C1 | . | 27 | i | -5 | i
CCC(C)NC(=O)c1cn(CC)c2cc(N3CCN(C)CC3)c(F)cc2c1=O (stereo not given) | -3 | 18 | i | 10 | i
CC(=O)c1ccc(NC(=O)/C(C#N)=C/c2ccncc2)cc1 | 98* | 30 | i | 4 | i
COc1cc(SC)ccc1C(=O)Nc1c(Cl)cncc1Cl | 77* | 0 | i | -8 | i
CNC(=O)c1c(NC(=O)c2nc3ccccc3s2)sc2c1CCC2 | 97* | 40 | i | -3 | i
CCN(CC)CCNC(=O)c1cc2cc(Br)ccc2s1 | -16 | -5 | i | -13 | i
CN(C)c1ccc(/C=C/c2nnnn2-c2ccccc2)cc1 | 99* | 59 | i | 13 | i
COc1ccc(N2CCN(C(=O)CCS(=O)(=O)c3ccc(OC)cc3)CC2)cc1 | 79* | 14 | i | 15 | i
CCOC(=O)N1CCN(C(=O)c2cccc(NC3=NC4CS(=O)(=O)CC4S3)c2)CC1 (stereo not given) | -2 | 13 | i | 5 | i
COC(=O)C1CCCN1S(=O)(=O)c1ccccc1NC(=O)c1cc(OC)c(OC)c(OC)c1 (stereo not given) | -2 | 31 | i | 0 | i
CCCCN=C(NNc1ccc(Br)cc1)C(=O)OCC | 99* | 7 | i | 0 | i
Cc1cc(=O)oc2c(N)c(O)ccc12 | 97* | 37 | i | 12 | i
CCCCc1ccc(NC(=O)N2CCNC(=O)C2CC(=O)Nc2ccsc2C(=O)OC)cc1 (stereo not given) | -17 | -3 | i | -9 | i
O=S1(=O)N=C(N/N=C/c2ccccn2)c2ccccc21 | 5 | -86* | i | 2 | i
CC1(C)Cc2nc(-c3ccccc3)nc(NNC(=O)c3ccco3)c2CO1 | 97* | 9 | i | -3 | i
Cn1c(N2CCOCC2)nc(-c2ccccc2)c1-c1ccccc1 | 99* | 18 | i | 3 | i
SMILES | ALR inh | AI-2 QS modul | CHT allo act | PREPL inh | CHT inh
CN1CCN(C(=O)c2cc3c(n(-c4ccccc4)c2=O)CC(C)(C)CC3=O)CC1 | . | -6 | i | 14 | i
Cc1ccc(C(=O)NCCCNC(=O)COc2ccc(Cl)cc2)cn1 | . | 14 | i | -4 | i
Cc1ccccc1Oc1cc(-n2ncc(Cl)c(Cl)c2=O)ncn1 | 97* | . | i | 5 | i
CC(=O)Nc1ccc(SCc2c(C)noc2C)cc1 | 99* | 13 | i | -4 | i
COc1ccc2nc(NC(=O)Cn3cnc4c(=O)n(C)c(=O)n(C)c43)sc2c1 | . | 0 | i | 5 | i
COC(=O)c1cc(-c2ccc(Cl)cc2Cl)n[nH]1 | 0 | 2 | i | -25 | i
COCC(=O)N1CCN(c2nc3ccccc3o2)CC1 | -2 | 19 | i | 10 | i
CCNC(=O)N1c2ccc(OCC)cc2C(C)=CC1(C)C | 88* | 26 | i | -2 | i
Cc1cc(=O)[nH]c(N/N=C/c2ccc(O)c(O)c2)n1 | 99* | 9 | i | 7 | i
O=C(Cn1c(C(F)(F)F)nc2ccccc21)c1ccc(F)cc1 | 92* | 18 | i | 15 | i
CC(=O)c1ccc(N2CCN(C(=O)C3CCC3)CC2)cc1 | . | 20 | i | 16 | i
Cc1cc(S(=O)(=O)N2CCN(c3ccccc3O)CC2)c(C)s1 | 98* | 20 | i | -15 | i
COc1ccccc1CC(=O)Nc1ccc(S(=O)(=O)N2CCOCC2)cc1 | -6 | 28 | i | 6 | i
O=c1c(Cl)c(N2CCN(S(=O)(=O)c3ccc(F)cc3)CC2)cnn1-c1cccc(Cl)c1 | -11 | 13 | i | -8 | i
CCCc1cc(NC(=O)CCl)n(-c2ccccc2)n1 | 97* | 33 | i | 7 | i
Cc1c(Cl)cccc1NC(=O)Cn1c(CCC(=O)O)ccc1-c1ccccc1 | -1 | 1 | i | -1 | i
COc1ccc(-c2nc3n(n2)C(c2ccccc2)C2=C(CCCC2=O)N3)cc1OC (stereo not given) | 97* | 27 | i | 11 | i
CCN(CCCNC(=O)CCn1c(=O)[nH]c2ccccc2c1=O)c1ccccc1 | 98* | 7 | i | 8 | i
CC1CN(C(=O)COC(=O)c2ccc(Cl)nc2)CC(C)O1 (stereo not given) | 91* | 19 | i | -10 | i
CCOc1cc(N2CCOCC2)c(OCC)cc1NC(=O)CN1C(=O)NC2(CCCCC2)C1=O | 22 | . | . | 18 | .
COC(=O)c1cccc(Nc2c3c(nc4ccccc24)CCC3)c1 | . | 13 | . | . | .
O=C(CCc1ccccc1)NCCc1nc2ccccc2[nH]1 | -6 | 1 | i | -3 | i
CN(C)c1ccc(NC(=O)CSc2nc3ccccc3c(=O)n2CC2CCCO2)cc1 (stereo not given) | 87* | 16 | i | 7 | i
O=[N+]([O-])c1cccc(C(=Nc2ccc(Cl)cc2)NO)c1 | 85* | -67 | i | 4 | i
O=c1c(Cc2c(F)cccc2Cl)c(O)ccn1C1CCCCCC1 | 4 | 29 | i | 4 | i
O=C(CN1C(=O)NC(CCc2ccccc2)C1=O)NC1CC1 (stereo not given) | -16 | 29 | i | -2 | i
Cc1nn(Cc2ccc(Cl)cc2)c(C)c1NC(=O)C(c1ccccc1)c1ccccc1 | -3 | 8 | i | 15 | i
Nc1ccc(-c2nc3ccccc3o2)cc1 | . | -7 | i | 13 | i
Cc1cc(O)c2c(CN3CCN(Cc4ccccc4)CC3)cc(=O)oc2c1 | 48 | 17 | i | 4 | i
